Drawing on PubChem BioAssay (Tox21), this text covers Potency and cytotoxicity increase for 40 molecules.

Values joined by “and” are separate entries in the source; they are usually repeats but may differ in a detail not shown here. Equal values may be shown once. Records with an inconclusive call do not appear. A call without a number means that no potency is given here. Unmarked numbers belong to inactive results. Active and inactive are the calls of the source. Calls come from the whole dose curve; as a rule, active = well fitted activation curve with a large enough effect in the repeat runs; inconclusive = weak or mixed curves; inactive = flat fitted curve, though single readings scatter.
Potency is the fitted concentration of half-maximal effect.

The nature of this assay: A CellTox Green Cytotoxicity Assay to monitor cytotoxicity in HepG2 cells - 16 hour (AID 1224876). Note: nearly all actives have a fitted effect of over 45% in size. The settings on record: CellTox Green fluorescence; series mostly up to 76.8 µM. An excerpt:
National Center for Advancing Translational Sciences [NCATS]
NIH Chemical Genomics Center [NCGC]
U.S. Environmental Protection Agency [EPA]
National Institutes of Environmental Health Sciences [NIEHS]
National Toxicology Program [NTP]
Cell-based models are critical for drug discovery. Determining the natural cytotoxic effects resulting from test compounds is an essential research activity. A CellTox Green Cytotoxicity Assay to monitor cytotoxicity in real time of continues cell culture during 40 hours of the compound treatment was used to screen Tox21 10K library compounds in HepG2 cells. CellTox Green Cytotoxicity Assay is a nonlytic, homogeneous, biofluorescent method to measure cytotoxicity in cell culture after experimental manipulation. The assay system uses a proprietary asymmetric cyanine dye that is excluded from viable cells but preferentially stains the dead cell's DNA. […] Viable cells produce no appreciable increases in fluorescence. Therefore, the fluorescence signal produced by the binding interaction with dead cell DNA is proportional to cytotoxicity.
The mixture of HepG2 cell suspension and reagents were dispensed at 600cells/6 ul/well in 1536-well tissue culture treated black solid bottom plates using a Multidrop dispenser. After the assay plates were incubated at a 37 C/5% CO2 incubator for 5 hours, 23 nL of compounds dissolved in DMSO, positive and negative controls was transferred to the assay plate by a pintool work station. The plates were incubated at 37 C for 40 hours. The fluorescence intensity were measured at 0h, 8h, 16h, 24h, 32h and 40h time points using ViewLux plate reader during compound treatment.
Turning to `C#Cc1ccc(-c2ccccc2F)cc1`, the Potency result is “inactive”.
On to `COc1ccc(-c2coc3cc(O)ccc3c2=O)cc1`, for which the Potency entry is “inactive”.
On the same count and under the same terms, the same measure for `CCN(CC)C(=O)c1cc(S(=O)(=O)Cc2ccccc2)c(N2CCC(c3ccccc3)CC2)cc1N(CC)CCN(C)C`: 17.2 µM (active); for `C#C[C@]1(OC(C)=O)CC[C@H]2[C@@H]3CCC4=C[C@@H](OC(C)=O)CC[C@@H]4[C@H]3CC[C@@]21C`: “inactive”; for `COC(=O)C1=C(C)NC(C)=C(C(=O)OCCN2CCN(C(c3ccccc3)c3ccccc3)CC2)C1c1cccc([N+](=O)[O-])c1` (stereo not given): “inactive”.
For the molecule `O=C(O)c1cc(N=Nc2ccc([N+](=O)[O-])cc2)ccc1O`, the Potency result is “inactive”.
On to `CCN(CCN)c1cccc(C)c1`, for which the Potency result is “inactive”.
With `COc1cc2nc(N3CCN(C(=O)c4ccco4)CC3)nc(N)c2cc1OC`, the cytotoxicity increase is 29.2% [at 15.8 µM].
For the molecule `Oc1cc(Cl)cc(Cl)c1Cl`, the Potency entry is “inactive”.
`C=Cc1cccc(C)c1`: the Potency entry was “inactive”.
As for `CCCCCCCCCCCCCC[N+](C)(C)Cc1ccccc1`, the Potency was 49.7 µM (active) and 23.9 µM (active) and 17.8 mM (active).
On the same count and under the same terms, the same measure for `CCC(COC(=O)CCS)(COC(=O)CCS)COC(=O)CCS`: “inactive”; for `CNC(=O)c1ccccc1Sc1ccc2c(/C=C/c3ccccn3)n[nH]c2c1`: “inactive”.
For `O=[N+]([O-])c1ccc(O)cc1C(F)(F)F`, the Potency result is “inactive”.
Regarding `Cl[Si](Cl)(c1ccccc1)c1ccccc1`, the Potency entry is “inactive”.
Same read-out and setting: the same measure for `CC(CCc1ccccc1)NCC(O)c1ccc(O)c(C(N)=O)c1` (stereo not given): “inactive”; for `O=C(O)CCN(C1(C(=O)NO)CCCC1)S(=O)(=O)c1ccc(Oc2ccc(F)cc2)cc1`: “inactive”; for `O=C(Nc1ccc2c(O)c(N=Nc3ccc(N=Nc4ccc(S(=O)(=O)O)cc4)cc3)c(S(=O)(=O)O)cc2c1)c1ccccc1`: “inactive”.
Same read-out and setting: the result for `CC(C)(C)C1CCC(=O)CC1` reads “inactive”.
In the case of `Cc1c(C)c2c(c(C)c1O)CC[C@@](C)(CCC[C@H](C)CCC[C@H](C)CCCC(C)C)O2`, the Potency result is “inactive”.
In the case of `c1cnccn1`, the Potency result is “inactive”.
On to `O=S(=O)(O)c1ccccc1/C=C/c1ccc(-c2ccc(/C=C/c3ccccc3S(=O)(=O)O)cc2)cc1`, for which the Potency result was “inactive”.
On the same count and under the same terms, the result for `CCCCOC(=O)CO` reads “inactive”; that for `ClCCl`, “inactive”; that for `CC(C)CCOC(=O)/C=C/c1ccccc1`, “inactive”.
Take `CN1CCCCC1CCN1c2ccccc2Sc2ccc(S(C)=O)cc21` (stereo not given): the Potency entry was “inactive”.
On the same count and under the same terms, the result for `Cc1ccc(O)c(N)c1` reads “inactive”; that for `CCN1C(=O)c2ccccc2C1Nc1ccc(OCCN2CCCCC2)cc1` (stereo not given), “inactive”.
Still for that read-out and setting: the result for `COc1cc(/C=C/c2ccccc2)oc(=O)c1` reads “inactive”; that for `CCCCCCOC(=O)C(C)CC` (stereo not given), “inactive”.
Turning to `CC(=O)Oc1cc2c(s1)CCN(C(C(=O)C1CC1)c1ccccc1F)C2` (stereo not given), the Potency entry was “inactive”.
On to `CC/C=C\CCCCCO`, for which the Potency entry was “inactive”.
The same measure, in the same setting: the same measure for `Cc1ccc(N/N=c2\c(=O)cc/c(=N\Nc3ccc(S(=O)(=O)O)cc3)c2=O)c(C)c1`: “inactive”.
With `CN(C)Cc1ccccc1O`, the Potency entry is “inactive”.
In the case of `O=C(/C=C/c1ccc(O)c(O)c1)O[C@@H](C(=O)O)[C@@H](OC(=O)/C=C/c1ccc(O)c(O)c1)C(=O)O`, the Potency entry is “inactive”.
As for `CCCNCCC`, the Potency entry was “inactive”.
For the molecule `Cc1c(N)cccc1C(F)(F)F`, the Potency entry is “inactive”.
Take `COCCOc1cc2cc(C(=O)NC3CCN(C(C)C)CC3)n(CC(=O)Nc3ccc(Cl)cn3)c2cn1`: the Potency result was “inactive”.
Still for that read-out and setting: the same measure for `OC1CCCc2ccccc21` (stereo not given): “inactive”; for `CCCCCCCCCCCCCC[N+](C)(C)C`: 16.8 µM (active) and 43.6 µM (active) and 23.9 µM (active).
